Assays:
[1] = biological target: Dual specificity protein kinase CLK3 (Homo sapiens) (UniProt P49761); conditions: at 1 µM;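 also: each value is the mean inhibition of CLK3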
[2] = biological target: Dual specificity tyrosine-phosphorylation-regulated kinase 1A (Homo sapiens) (UniProt Q13627); conditions: at 0.1 µM
[3] = biological target: Dual specificity tyrosine-phosphorylation-regulated kinase 1A (Homo sapiens) (UniProt Q13627); conditions: at 1 µM
[4] = biological target: Dual specificity tyrosine-phosphorylation-regulated kinase 1B (Homo sapiens) (UniProt Q9Y463); conditions: at 0.1 µM
[5] = biological target: Dual specificity tyrosine-phosphorylation-regulated kinase 1B (Homo sapiens) (UniProt Q9Y463); conditions: at 1 µM
[6] = biological target: T1, Dual specificity tyrosine-phosphorylation-regulated kinase 2 (Homo sapiens) (UniProt Q92630); conditions: at 0.1 µM
T1 sequence (whole entry): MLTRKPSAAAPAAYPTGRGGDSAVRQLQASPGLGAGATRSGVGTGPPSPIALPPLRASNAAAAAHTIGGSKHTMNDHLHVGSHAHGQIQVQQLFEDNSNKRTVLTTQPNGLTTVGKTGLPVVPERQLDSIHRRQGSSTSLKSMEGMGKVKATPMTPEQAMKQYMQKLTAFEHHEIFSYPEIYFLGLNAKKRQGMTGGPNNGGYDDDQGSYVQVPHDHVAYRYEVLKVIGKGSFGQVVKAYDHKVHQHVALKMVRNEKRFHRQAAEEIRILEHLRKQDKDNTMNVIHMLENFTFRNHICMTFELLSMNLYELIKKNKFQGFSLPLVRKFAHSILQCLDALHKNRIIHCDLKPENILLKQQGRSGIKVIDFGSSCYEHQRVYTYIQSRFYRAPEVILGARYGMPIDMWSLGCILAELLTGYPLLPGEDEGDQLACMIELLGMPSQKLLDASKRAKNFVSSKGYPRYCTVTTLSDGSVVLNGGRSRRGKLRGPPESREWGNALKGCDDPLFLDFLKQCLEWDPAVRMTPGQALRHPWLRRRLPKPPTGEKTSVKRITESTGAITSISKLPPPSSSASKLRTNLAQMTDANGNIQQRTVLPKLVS

[7] = biological target: T1, Dual specificity tyrosine-phosphorylation-regulated kinase 2 (Homo sapiens); conditions: at 1 µM
[8] = biological target: Glycogen synthase kinase-3 alpha (Homo sapiens) (UniProt P49840); conditions: at 0.1 µM
[9] = biological target: Glycogen synthase kinase-3 alpha (Homo sapiens) (UniProt P49840); conditions: at 1 µM
[10] = biological target: Glycogen synthase kinase-3 beta (Homo sapiens) (UniProt P49841); conditions: at 0.1 µM
[11] = biological target: Glycogen synthase kinase-3 beta (Homo sapiens) (UniProt P49841); conditions: at 1 µM
[12] = biological target: Homeodomain-interacting protein kinase 1 (Homo sapiens) (UniProt Q86Z02); conditions: at 0.1 µM
[13] = biological target: Homeodomain-interacting protein kinase 1 (Homo sapiens) (UniProt Q86Z02); conditions: at 1 µM
[14] = biological target: T2, Homeodomain-interacting protein kinase 4 (Homo sapiens) (UniProt Q8NE63); conditions: at 0.1 µM
T2 sequence (whole entry): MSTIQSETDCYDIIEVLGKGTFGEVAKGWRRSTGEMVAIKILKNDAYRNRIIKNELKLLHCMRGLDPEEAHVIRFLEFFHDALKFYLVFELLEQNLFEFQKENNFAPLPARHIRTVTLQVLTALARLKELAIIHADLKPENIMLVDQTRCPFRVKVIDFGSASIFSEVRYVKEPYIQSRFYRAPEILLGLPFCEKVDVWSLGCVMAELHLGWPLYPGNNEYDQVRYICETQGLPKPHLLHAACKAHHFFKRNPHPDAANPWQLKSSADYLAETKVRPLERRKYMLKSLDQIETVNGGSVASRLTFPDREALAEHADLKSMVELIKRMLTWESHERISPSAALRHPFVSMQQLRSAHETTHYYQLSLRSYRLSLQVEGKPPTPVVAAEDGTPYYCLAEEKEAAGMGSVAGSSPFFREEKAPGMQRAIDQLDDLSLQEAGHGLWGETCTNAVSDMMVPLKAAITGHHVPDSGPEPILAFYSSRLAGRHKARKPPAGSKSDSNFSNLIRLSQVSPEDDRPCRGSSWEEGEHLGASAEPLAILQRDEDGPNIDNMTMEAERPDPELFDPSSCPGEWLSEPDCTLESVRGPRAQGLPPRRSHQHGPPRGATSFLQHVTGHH

[15] = biological target: T2, Homeodomain-interacting protein kinase 4 (Homo sapiens); conditions: at 1 µM
[16] = biological target: Mitogen-activated protein kinase 9 (Homo sapiens) (UniProt P45984); conditions: at 0.1 µM
[17] = biological target: Mitogen-activated protein kinase 9 (Homo sapiens) (UniProt P45984); conditions: at 1 µM
[18] = biological target: Mitogen-activated protein kinase 1 (Homo sapiens) (UniProt P28482); conditions: at 0.1 µM
[19] = biological target: Mitogen-activated protein kinase 1 (Homo sapiens) (UniProt P28482); conditions: at 1 µM
[20] = biological target: Mitogen-activated protein kinase 3 (Homo sapiens) (UniProt P27361); conditions: at 0.1 µM;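 also: each value is a mean inhibition figure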
Chain of Mitogen-activated protein kinase 3 (Homo sapiens) (P27361 whole entry): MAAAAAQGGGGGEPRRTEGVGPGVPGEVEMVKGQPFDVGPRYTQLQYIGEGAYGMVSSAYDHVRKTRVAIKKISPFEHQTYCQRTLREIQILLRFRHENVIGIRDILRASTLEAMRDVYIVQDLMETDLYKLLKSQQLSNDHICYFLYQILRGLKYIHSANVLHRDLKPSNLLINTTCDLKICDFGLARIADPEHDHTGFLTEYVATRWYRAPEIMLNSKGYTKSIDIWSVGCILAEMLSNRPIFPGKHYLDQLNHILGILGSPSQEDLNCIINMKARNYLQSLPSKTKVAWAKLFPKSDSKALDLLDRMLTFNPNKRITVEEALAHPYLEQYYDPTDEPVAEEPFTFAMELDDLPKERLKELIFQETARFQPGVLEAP

Chain of Dual specificity protein kinase CLK3 (Homo sapiens) (P49761 whole entry, looked up): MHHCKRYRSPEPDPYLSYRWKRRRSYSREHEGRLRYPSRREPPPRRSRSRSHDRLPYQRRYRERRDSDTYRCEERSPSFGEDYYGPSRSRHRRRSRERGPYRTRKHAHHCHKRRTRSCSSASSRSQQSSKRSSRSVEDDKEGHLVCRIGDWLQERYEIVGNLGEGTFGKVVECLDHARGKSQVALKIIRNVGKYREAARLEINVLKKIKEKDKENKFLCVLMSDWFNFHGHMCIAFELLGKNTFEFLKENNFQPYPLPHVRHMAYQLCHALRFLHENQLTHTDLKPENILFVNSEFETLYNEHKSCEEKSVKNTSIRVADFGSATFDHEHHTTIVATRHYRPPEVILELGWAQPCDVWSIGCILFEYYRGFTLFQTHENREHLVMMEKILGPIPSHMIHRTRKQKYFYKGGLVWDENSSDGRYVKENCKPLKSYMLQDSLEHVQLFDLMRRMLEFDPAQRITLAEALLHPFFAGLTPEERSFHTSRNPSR
Chain of Homeodomain-interacting protein kinase 1 (Homo sapiens) (Q86Z02 whole entry, looked up): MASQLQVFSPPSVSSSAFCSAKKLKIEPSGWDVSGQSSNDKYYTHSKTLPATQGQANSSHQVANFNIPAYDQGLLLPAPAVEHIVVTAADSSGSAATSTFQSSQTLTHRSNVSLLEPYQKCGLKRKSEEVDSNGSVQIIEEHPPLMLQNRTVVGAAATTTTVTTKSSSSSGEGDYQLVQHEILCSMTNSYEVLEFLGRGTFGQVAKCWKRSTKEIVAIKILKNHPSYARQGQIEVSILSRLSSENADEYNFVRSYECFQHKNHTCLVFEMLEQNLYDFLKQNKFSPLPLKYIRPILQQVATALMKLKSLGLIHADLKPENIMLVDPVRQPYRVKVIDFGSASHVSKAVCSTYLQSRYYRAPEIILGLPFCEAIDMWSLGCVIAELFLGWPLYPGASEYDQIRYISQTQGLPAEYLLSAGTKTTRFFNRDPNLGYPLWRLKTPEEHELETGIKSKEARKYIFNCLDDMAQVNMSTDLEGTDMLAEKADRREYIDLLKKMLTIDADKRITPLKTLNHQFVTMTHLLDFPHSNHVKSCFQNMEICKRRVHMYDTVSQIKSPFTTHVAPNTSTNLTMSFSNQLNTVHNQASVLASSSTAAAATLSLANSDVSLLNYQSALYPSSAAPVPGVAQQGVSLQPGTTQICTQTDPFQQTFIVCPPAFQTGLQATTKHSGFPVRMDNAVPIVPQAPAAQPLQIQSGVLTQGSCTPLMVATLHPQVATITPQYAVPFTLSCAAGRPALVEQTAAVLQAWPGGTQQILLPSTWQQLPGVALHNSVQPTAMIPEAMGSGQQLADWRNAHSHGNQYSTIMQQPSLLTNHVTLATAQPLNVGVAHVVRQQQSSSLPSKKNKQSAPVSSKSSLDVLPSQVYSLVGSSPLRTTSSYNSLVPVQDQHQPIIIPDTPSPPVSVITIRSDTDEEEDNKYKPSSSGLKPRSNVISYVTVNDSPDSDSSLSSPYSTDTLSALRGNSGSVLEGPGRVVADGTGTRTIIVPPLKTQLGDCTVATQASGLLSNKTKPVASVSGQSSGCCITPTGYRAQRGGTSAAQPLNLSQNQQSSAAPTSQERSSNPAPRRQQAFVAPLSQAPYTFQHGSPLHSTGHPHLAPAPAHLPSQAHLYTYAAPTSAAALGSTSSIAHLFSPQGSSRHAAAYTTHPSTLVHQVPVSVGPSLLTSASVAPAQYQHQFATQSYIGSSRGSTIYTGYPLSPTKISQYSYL
Chain of Mitogen-activated protein kinase 1 (Homo sapiens) (P28482 whole entry): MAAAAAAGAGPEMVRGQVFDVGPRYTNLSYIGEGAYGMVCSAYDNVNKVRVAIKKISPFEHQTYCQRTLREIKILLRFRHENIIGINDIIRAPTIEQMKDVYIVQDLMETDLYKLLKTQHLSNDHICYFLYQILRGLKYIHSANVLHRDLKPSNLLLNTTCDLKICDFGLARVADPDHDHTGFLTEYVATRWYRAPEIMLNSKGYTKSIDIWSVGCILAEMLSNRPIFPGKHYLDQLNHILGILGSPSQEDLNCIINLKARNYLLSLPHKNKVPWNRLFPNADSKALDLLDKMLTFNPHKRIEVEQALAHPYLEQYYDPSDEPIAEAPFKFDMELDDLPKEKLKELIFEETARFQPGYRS
Chain of Glycogen synthase kinase-3 alpha (Homo sapiens) (P49840 2-483 limits assumed): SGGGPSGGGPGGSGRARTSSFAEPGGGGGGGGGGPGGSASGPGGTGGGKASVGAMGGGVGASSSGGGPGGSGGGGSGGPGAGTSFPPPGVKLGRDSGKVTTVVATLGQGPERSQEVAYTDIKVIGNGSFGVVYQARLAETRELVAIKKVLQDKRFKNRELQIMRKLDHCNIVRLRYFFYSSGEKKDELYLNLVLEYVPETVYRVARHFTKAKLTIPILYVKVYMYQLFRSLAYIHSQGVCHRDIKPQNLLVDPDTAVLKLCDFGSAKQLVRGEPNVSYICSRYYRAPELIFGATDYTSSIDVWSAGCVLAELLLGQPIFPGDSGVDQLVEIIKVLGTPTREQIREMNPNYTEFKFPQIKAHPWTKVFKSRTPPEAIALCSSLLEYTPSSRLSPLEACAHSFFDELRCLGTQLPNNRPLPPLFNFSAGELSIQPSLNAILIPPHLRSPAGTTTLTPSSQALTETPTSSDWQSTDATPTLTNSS
Chain of Dual specificity tyrosine-phosphorylation-regulated kinase 1B (Homo sapiens) (Q9Y463 whole entry, looked up): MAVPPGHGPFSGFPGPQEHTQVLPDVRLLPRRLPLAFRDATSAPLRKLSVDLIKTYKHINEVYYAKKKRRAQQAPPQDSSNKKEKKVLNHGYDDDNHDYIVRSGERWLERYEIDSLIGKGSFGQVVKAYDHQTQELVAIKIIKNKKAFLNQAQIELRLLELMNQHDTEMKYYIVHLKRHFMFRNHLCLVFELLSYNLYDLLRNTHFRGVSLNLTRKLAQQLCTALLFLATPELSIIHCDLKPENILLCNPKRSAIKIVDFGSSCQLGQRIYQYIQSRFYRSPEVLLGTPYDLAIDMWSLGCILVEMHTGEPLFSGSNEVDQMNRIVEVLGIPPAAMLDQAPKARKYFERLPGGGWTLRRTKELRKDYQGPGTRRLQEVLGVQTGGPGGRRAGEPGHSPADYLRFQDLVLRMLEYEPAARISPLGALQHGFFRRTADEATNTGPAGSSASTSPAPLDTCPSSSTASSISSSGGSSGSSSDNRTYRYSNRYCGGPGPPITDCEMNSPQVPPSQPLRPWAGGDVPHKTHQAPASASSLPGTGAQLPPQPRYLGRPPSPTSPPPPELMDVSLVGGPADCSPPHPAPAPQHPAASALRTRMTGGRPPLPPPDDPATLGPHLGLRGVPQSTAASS
Chain of Mitogen-activated protein kinase 9 (Homo sapiens) (P45984 whole entry, looked up): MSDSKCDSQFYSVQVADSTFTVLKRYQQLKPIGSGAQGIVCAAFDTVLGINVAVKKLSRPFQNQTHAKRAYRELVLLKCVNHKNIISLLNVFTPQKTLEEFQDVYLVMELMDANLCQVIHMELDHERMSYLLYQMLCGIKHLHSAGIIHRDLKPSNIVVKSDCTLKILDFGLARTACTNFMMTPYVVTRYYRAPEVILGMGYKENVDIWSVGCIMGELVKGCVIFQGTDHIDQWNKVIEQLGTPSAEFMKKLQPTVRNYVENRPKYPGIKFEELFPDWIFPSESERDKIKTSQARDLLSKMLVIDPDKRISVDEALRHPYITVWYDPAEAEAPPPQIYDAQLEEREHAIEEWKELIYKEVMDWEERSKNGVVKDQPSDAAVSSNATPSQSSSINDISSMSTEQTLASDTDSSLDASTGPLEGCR
Chain of Glycogen synthase kinase-3 beta (Homo sapiens) (P49841 whole entry, looked up): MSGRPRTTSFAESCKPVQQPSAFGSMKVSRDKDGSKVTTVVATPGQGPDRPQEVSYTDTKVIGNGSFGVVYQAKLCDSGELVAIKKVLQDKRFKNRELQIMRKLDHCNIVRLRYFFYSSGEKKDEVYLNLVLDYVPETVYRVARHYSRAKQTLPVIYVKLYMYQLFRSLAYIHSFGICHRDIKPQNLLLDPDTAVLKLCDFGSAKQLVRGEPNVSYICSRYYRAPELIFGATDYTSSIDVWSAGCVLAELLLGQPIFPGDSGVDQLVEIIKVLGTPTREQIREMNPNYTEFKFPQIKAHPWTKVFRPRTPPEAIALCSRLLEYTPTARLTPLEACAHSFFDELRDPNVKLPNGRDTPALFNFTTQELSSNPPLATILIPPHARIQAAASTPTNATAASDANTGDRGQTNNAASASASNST

Compound | inhibition [1] [%] | inhibition [2] [%] | inhibition [3] [%] | inhibition [4] [%] | inhibition [5] [%] | inhibition [6] [%] | inhibition [7] [%] | inhibition [8] [%] | inhibition [9] [%] | inhibition [10] [%] | inhibition [11] [%] | inhibition [12] [%] | inhibition [13] [%] | inhibition [14] [%] | inhibition [15] [%] | inhibition [16] [%] | inhibition [17] [%] | inhibition [18] [%] | inhibition [19] [%] | inhibition [20] [%]
N#Cc1cccc(Nc2nccc(-c3cnn4ncccc34)n2)c1 | 78.4 | 81.7 | 86.4 | 81.3 | 86.5 | 20.3 | 71.5 | 85.3 | 89.5 | 84.1 | 88.1 | 82.9 | 89.3 | 79.9 | 88.1 | 10.4 | 44.3 | 15.6 | 59.4 | 8.27
NS(=O)(=O)c1ccc(NC=C2C(=O)Nc3ccc4ncsc4c32)cc1 | 17.3 | 30.9 | 63.2 | 20.4 | 57.6 | 10.9 | 46.2 | 40.4 | 70.9 | 41.1 | 71.8 | 14.2 | 47.4 | 2.67 | 21.7 | 8.45 | 36.1 | 11 | 47.4 | 7.04
COc1ccc(-c2nn3ncccc3c2-c2ccnc(Nc3cccc(C(F)(F)F)c3)n2)cc1 | 0.95 | 2.09 | 1.66 | -0.34 | 1.16 | 1.77 | 0.78 | 2.36 | 2.7 | 1.41 | 3.78 | 0.13 | -1.85 | 0.75 | 1.33 | 3.29 | 8.16 | 6.52 | 5.12 | 0.87
CCOc1nccc2c1nc(-c1nonc1N)n2CC | 2.9 | 1.13 | 3.41 | 0.32 | 2.83 | 1.54 | 2.84 | 3.1 | 10.2 | 3.37 | 11.9 | 5.35 | 9.39 | 6.7 | 12.2 | 1.55 | 1.43 | 4.78 | 4.07 | 5.64
CS(=O)(=O)CCNCc1nc(-c2ccc3ncnc(Nc4ccc(OCc5cccc(C(F)(F)F)c5)cc4)c3c2)cs1 | -1.22 | -1.28 | -1.8 | 0.58 | 2.3 | 1.36 | 1.03 | 6.47 | 4.93 | 5.25 | 4.85 | -1.73 | 0.09 | -0.35 | 0.46 | 2.97 | 6.45 | 1.69 | 1.79 | 2.89
Nc1nccc(-c2c(-c3ccc(F)cc3)nn3cc(C(F)(F)F)ccc23)n1 | 0.23 | 0.54 | 16.4 | -1.44 | 0.98 | 0.12 | -1.97 | -1.1 | -0.65 | -1.01 | -1.01 | -6.6 | -1.23 | -0.17 | 0.63 | 2.4 | 4.47 | -0.05 | 0.2 | 3.72
COc1cc(/C=N/Nc2ncnc3c2cnn3C(C)C)ccc1O | 31.6 | 1.4 | 8.18 | 0.35 | 7.69 | 1.46 | 5.67 | 6.47 | 37.4 | 4.9 | 32.9 | 0.71 | 16.1 | 1.74 | 19.6 | 2.63 | 3.44 | 1.48 | 2.57 | 1.63
CN1CCN(C(=O)c2ccc(NC(=O)Nc3ccc(N(C)c4ccnc(Nc5ccc(CS(C)(=O)=O)cc5)n4)cc3)cc2)CC1 | -0.46 | -0.03 | -2.1 | 0.37 | -2.01 | 2.14 | 4.06 | 2.9 | 4.98 | 1.98 | 4.51 | -3.22 | 5.55 | 0.53 | 9.14 | 0.8 | 12.4 | 1.77 | 11.2 | 2.64
Cc1cc(O)cc(C)c1/C=C/c1cncc(C(=O)N(C)C)c1 | 1.59 | 1.64 | 3.33 | 1.15 | 2 | 2.94 | 3.72 | 6.93 | 10.2 | 6.11 | 9.44 | 0.32 | 4.88 | 4.28 | 7.94 | -0.29 | 2.38 | 2.76 | 2.51 | 3.48
NC(=O)c1sc(-n2cnc3ccccc32)cc1OCc1ccccc1Br | 0.92 | 2.9 | 4.57 | 0.66 | 2.25 | 3.45 | 5.8 | 5.13 | 11.9 | 4.55 | 11.8 | -1.6 | 7.12 | 0.95 | 7.54 | 4.13 | 6 | 3.31 | 5.56 | 1.19
NC(=O)c1cccc(Nc2nccc(Nc3cccc(F)c3)n2)c1 | 2.19 | 0.47 | 0.26 | 0.64 | -0.2 | 1.36 | 1.82 | 3.82 | 21 | 2.25 | 15.8 | -3.17 | 5.3 | 0.35 | 8.46 | 0.09 | 8.39 | 0.99 | 2.19 | -0.06
CC(C)c1ccc2c(c1)NC(=O)/C2=N/Nc1ccc(S(N)(=O)=O)cc1 | -0.08 | 0.62 | 2.99 | 3.56 | 4.99 | 0.96 | -0.44 | 4.22 | 16.5 | 4.19 | 16.8 | -1.88 | 4.72 | 0.27 | 1.57 | 0.14 | 0.34 | 2.02 | 0.4 | 1.56
COC(=O)Nc1nc2cc(Oc3ccc(NC(=O)Nc4cccc(Br)c4)cc3)ccc2[nH]1 | 1.74 | 1.12 | 2.3 | 0.23 | 1.17 | 3.11 | 3.59 | 2.27 | 5.24 | 1.01 | 6.86 | -0.71 | 2.41 | 8.37 | 19.5 | 3.12 | 4.83 | 2.82 | 2.49 | 2.94

Source: ChEMBL document CHEMBL1961873, “Compounds: GSK PKIS; Assays: Nanosyn kinase panel” (2012)
